PubChem BioAssay AID1822 (The Scripps Research Institute Molecular Screening Center, 2009)
The whole screen tested about 290,000 compounds, of which about 3,500 (1.2%) were called active.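 Rule for the calls: active = inhibition above the campaign mean inhibition over all tested compounds plus 3 SD (cut at about 28% in these data); inactive = the rest.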 The entries come from a sample that favours actives as a whole.

tested on: M18 aspartyl aminopeptidase (Plasmodium falciparum 3D7); assay: PfM18AAP inhibitors, malaria aminopeptidase, primary screen, biochemical, QFRET, recombinant enzyme (AID 1822); settings: H-Glu-NHMec fluorogenic cleavage, at 7.35 µM, active compounds read high;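 note: 0% = plate median of test compound wells and 100% = 2 mM ZnCl2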

| SMILES | inhibition |
| --- | --- |
| O=C(Nn1cnc2ccccc2c1=O)c1ccc([N+](=O)[O-])cc1Cl | -1.63% (inactive) |
| Oc1ccc(Br)cc1C=Nc1ccc2[nH]ncc2c1 | 4.29% (inactive) |
| CC(C)(C)OC(=O)NNc1c2ccccc2nc2ccccc12 | 29.7% (active) |
| O=C(COc1ccccc1Cl)N1CCCCCCC1 | 5.5% (inactive) |
| CCC(C)C(NC(=O)C1CCC(=O)N1C(=O)OCc1ccccc1)C(=O)NC(C(=O)N1CCCC1C(N)=O)C(C)CC (centres undefined) | 1.63% (inactive) |
| Cc1ccc(-c2cc(C(=O)NCc3cn(C)nc3C)c3cc(Br)ccc3n2)cc1 | 0.33% (inactive) |
| Cc1cnc(NC(=O)CSc2nnc(C)s2)s1 | -8.35% (inactive) |
| CCC(CC)c1nnc(NC(=O)/C=C/c2ccco2)s1 | 2.71% (inactive) |
| CC(=O)Oc1ccccc1C(=O)Nc1ncc([N+](=O)[O-])s1 | 35.7% (active) |
| CSc1nc2ccccc2c(=O)n1Cc1ccc(F)cc1 | 4.37% (inactive) |
| O=C(NC(=S)Nc1ccc(Cl)c(C(=O)O)c1)c1cncc(Br)c1 | 15.9% (inactive) |
| O=S(=O)(c1ccc(NC(=S)NN=C(C2CC2)C2CC2)cc1)N1CCOCC1 | 34.2% (active) |
| OC(c1ccc(Cl)cc1)C(CN1CCOCC1)c1ccccc1 (centres undefined) | 1.27% (inactive) |
| COC(=O)c1c(C)oc2ccc(N(C(=O)Oc3ccccc3)S(=O)(=O)c3ccccc3)cc12 | -12.4% (inactive) |
| O=C(N/C(=C\c1ccc([N+](=O)[O-])cc1)C(=O)N1CCOCC1)c1cccc(Br)c1 | 0.07% (inactive) |
| CN(C)S(=O)(=O)c1ccc2oc(SCC(=O)Nc3ccccc3F)nc2c1 | 2.13% (inactive) |
| O=C(c1cc2cc(Br)cc(Br)c2oc1=O)N1CCOCC1 | -1.08% (inactive) |
| O=C(CCC1CCN(C(=O)c2cccc(Cl)c2F)CC1)Nc1ccccc1 | 4.45% (inactive) |
| Cc1ccc(-n2[nH]c(C)c(/C=N/NC(=O)c3cccc([N+](=O)[O-])c3)c2=O)cc1C | 1.83% (inactive) |
| Oc1ccc(-c2onc3ccc(Cl)cc23)cc1 | 1.68% (inactive) |
| O=C(O)c1cccc(N2C(=O)Nc3ccccc3N2O)c1 | -0.41% (inactive) |
| Cc1ccc(C(=O)Cn2cc([N+](=O)[O-])nc2C)cc1 | 1.83% (inactive) |
| Oc1ccc(N=Cc2c(O)ccc3ccccc23)cc1 | 28.4% (active) |

| SMILES | inhibition |
| --- | --- |
| Cc1nc2ccccc2c(=O)n1Cc1ccc([N+](=O)[O-])cc1 | -5.86% (inactive) |
| O=C(Nc1ccncc1)c1ccc([N+](=O)[O-])cc1Cl | 8.21% (inactive) |
| Cc1csc(=NC(=O)c2ccccc2)n1CCO | 4.05% (inactive) |
| Cc1ccc(OCC(=O)Nc2ccc(C(=O)O)cc2NC(=O)COc2ccc(C)c(C)c2)cc1C | 0.26% (inactive) |
| Cc1cccc(C(=O)NNC(=O)CSc2nnc(C(C)C)n2C)c1 | -1.87% (inactive) |
| O=C(Cc1ccccc1)Nc1ccc(NC(=O)c2cccnc2)cc1 | -1.2% (inactive) |
| COc1ccc(N2CCN(C(=O)Cn3cnc4sc(C)c(S(=O)(=O)N5CCOCC5)c4c3=O)CC2)cc1 | 2.52% (inactive) |
| CCOC(=O)N1CCN(Cc2nc3cc(NC(=O)CC)ccc3n2CC)CC1 | -7.14% (inactive) |
| Cc1cc(C)c2nc(N(CCN(C)C)C(=O)/C=C/c3cccs3)sc2c1 | 0.71% (inactive) |
| COc1ccc(Cl)cc1NC(=O)CN1CCN(C(=O)N2CCOCC2)CC1 | -7.2% (inactive) |
| O=C(Nc1cccnc1)c1cc(Cl)ccc1Cl | -0.24% (inactive) |
| N=c1c2c3c(sc2ncn1N)CCCCC3 | -3.67% (inactive) |
| COc1ccc(NC(=O)c2sc3nc(C)nc(N4CCN(c5ccccn5)CC4)c3c2C)c(OC)c1 | -4.65% (inactive) |
| C=CCN(C(=O)Nc1ccc2oc(C)nc2c1)c1ccccc1 | 13% (inactive) |
| COc1cc(/C=C2/C(=O)NN(c3cccc(Cl)c3)C2=O)cc(Br)c1O | 32.2% (active) |
| CC(=O)Nc1cccc(C(=O)Nc2nc(C)cs2)c1 | -10.2% (inactive) |
| O=C(CN1CCN(c2ccccc2)CC1)Nc1ccc(F)cc1 | -1.61% (inactive) |
| Cc1cccc(-n2c(N)c(C(=O)N3CCN(C)CC3)sc2=S)c1 | 13.6% (inactive) |
| Cc1c(Cl)cccc1NC(=O)[C@@]1(CC(=O)O)CC(/C=C/c2ccccc2)=NO1 | -3.65% (inactive) |
| COc1ccc(C(=O)NNC(=S)NC(=O)c2ccccc2)cc1 | 8.59% (inactive) |
| O=C(NCCO)C(=O)NCC(c1ccc2c(c1)OCO2)N1CCN(c2ccc(F)cc2)CC1 (centres undefined) | 2.98% (inactive) |
| O=C(Nc1ccccc1)Nc1ccc(C(F)(F)F)cn1 | -2.42% (inactive) |
| COc1ccc(C)cc1Nc1nc(-c2c(C)[nH]c3ccccc23)cs1 | -5.8% (inactive) |

| SMILES | inhibition |
| --- | --- |
| COc1ccc(/C=N/Nc2nc3ccccc3o2)cc1OC | 56.5% (active) |
| CC(=O)c1c(-c2ccccc2)c2ccccc2[nH]c1=O | -2.54% (inactive) |
| Cc1cc(C)c(S(=O)(=O)Nc2c(C)n(C)n(-c3ccccc3)c2=O)cc1[N+](=O)[O-] | 1.79% (inactive) |
| O=C(c1cnn(-c2ccc(Cl)cc2)c1)c1ccccc1O | -0.75% (inactive) |
| CN(C)S(=O)(=O)c1cccc(NC(=S)N/N=C/C(=O)c2ccccc2)c1 | 29.6% (active) |
| CC(=O)NC(=S)NNC(=O)c1ccc(Br)cc1 | 10.7% (inactive) |
| COc1cc(SC#N)ccc1N=Cc1c(C)[nH]n(-c2ccc(C)cc2)c1=O | -5.1% (inactive) |
| COc1ccc(CN2CCN(C(=O)CCC(=O)Nc3nnc(C(C)C)s3)CC2)cc1F | 0.79% (inactive) |
| COc1ccc(/C=N/N=C2/C(=O)Nc3ccccc32)cc1O | 30.7% (active) |
| O=C(CCN1c2ccccc2Sc2ccccc21)Nc1ccccc1 | 6.09% (inactive) |
| CCc1ccc(NC(=O)N2CCc3ccccc3C2)cc1 | -1.34% (inactive) |
| Cc1cc(=O)[nH]c(SCC(N)=O)c1C#N | 6.8% (inactive) |
| O=C(Nc1cc(N2CCOCC2)ncn1)NC1(C(F)(F)F)Oc2ccc(Cl)cc2O1 (centres undefined) | 89.4% (active) |
| S=C(Nc1cccnc1)Nc1ccccn1 | 11.1% (inactive) |
| O=C(NNS(=O)(=O)c1ccc(F)cc1)C1CCCCC1 | -0.96% (inactive) |
| COc1ccc(C(=O)CSc2nnc(COc3ccccc3)n2Cc2ccco2)cc1 | -6.68% (inactive) |
| FC(F)(F)C1CCCN(c2nsc3ccccc23)C1 (centres undefined) | 76.9% (active) |
| CCN1/C(=C/C(=S)Nc2ccccc2)Sc2ccccc21 | 46.3% (active) |
| CSc1ccc(CNC(=O)c2ccc(NC(=O)C3=CSCCO3)cc2)cc1 | 6.37% (inactive) |
| COc1ccc(N/C=C(\C2OC(=O)c3ccccc32)[N+](=O)[O-])cc1 (centres undefined) | 38.8% (active) |
| Clc1ccc(N/N=C/c2cccs2)nn1 | 31.6% (active) |
| Cc1c(CN2CC[C@@H](N3CCN(c4ccccn4)CC3)[C@H](O)C2)[nH]c2ccc(F)cc12 | 9.87% (inactive) |
| O=C1CCCCN1CCCC(=O)N1CCCC(Nc2ccc(F)cc2)C1 (centres undefined) | 33.9% (active) |
